Measurements reported in publication PMC7862700, “An all-to-all approach to the identification of sequence-specific readers for epigenetic DNA modifications on cytosine”.

Experiments:
Assay in all cases: DAPPL (digital affinity profiling via proximity ligation, sequencing); 10 mM Tris-HCl pH 7.5, 50 mM NaCl, 1 mM DTT, 4% glycerol, room temperature, 30 min; GST-TFs on glutathione beads, 16-mer random dsDNA library, 0.1% formaldehyde crosslink after washing; high values mean tight binding
FLI1 = target: T1, FLI1 (Homo sapiens, UniProt Q01543 1-452); details: protein: recombinant; tags: N-terminal GST; dsDNA, one strand shown
T1 sequence: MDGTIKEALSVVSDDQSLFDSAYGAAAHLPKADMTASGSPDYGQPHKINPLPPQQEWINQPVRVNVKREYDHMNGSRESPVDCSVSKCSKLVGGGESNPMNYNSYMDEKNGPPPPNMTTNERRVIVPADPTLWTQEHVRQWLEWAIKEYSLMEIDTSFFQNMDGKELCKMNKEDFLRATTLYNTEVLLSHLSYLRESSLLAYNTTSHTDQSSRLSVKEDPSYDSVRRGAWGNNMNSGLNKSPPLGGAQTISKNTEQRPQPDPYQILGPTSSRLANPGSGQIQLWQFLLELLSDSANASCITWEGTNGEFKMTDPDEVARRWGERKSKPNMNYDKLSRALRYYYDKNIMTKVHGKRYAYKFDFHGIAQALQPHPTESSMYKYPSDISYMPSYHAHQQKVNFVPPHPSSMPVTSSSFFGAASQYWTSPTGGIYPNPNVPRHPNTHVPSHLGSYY
Procedure, shortened: (§1)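 Beads coated with glutathione captured GST-fused human transcription factors that had been expressed in yeast, and the factors were then given DNA barcodes and pooled with a tag-only sample. The pools were incubated with 200 nmole of a random double-stranded 16-mer DNA library in Tris/NaCl/DTT/glycerol buffer for 30 min at room temperature, washed, crosslinked with 0.1% formaldehyde and proximity-ligated with BsaI/T4 ligase at 37 °C for 1 h. PCR amplification and Illumina NextSeq500 sequencing came last. Binding signal is each hexamer's read frequency for a factor divided by its frequency for the tag-only sample.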

ELK1 = target: T2, ELK1 (Homo sapiens, UniProt P19419 1-428); details: protein: recombinant; tags: N-terminal GST; dsDNA, one strand shown
T2 sequence: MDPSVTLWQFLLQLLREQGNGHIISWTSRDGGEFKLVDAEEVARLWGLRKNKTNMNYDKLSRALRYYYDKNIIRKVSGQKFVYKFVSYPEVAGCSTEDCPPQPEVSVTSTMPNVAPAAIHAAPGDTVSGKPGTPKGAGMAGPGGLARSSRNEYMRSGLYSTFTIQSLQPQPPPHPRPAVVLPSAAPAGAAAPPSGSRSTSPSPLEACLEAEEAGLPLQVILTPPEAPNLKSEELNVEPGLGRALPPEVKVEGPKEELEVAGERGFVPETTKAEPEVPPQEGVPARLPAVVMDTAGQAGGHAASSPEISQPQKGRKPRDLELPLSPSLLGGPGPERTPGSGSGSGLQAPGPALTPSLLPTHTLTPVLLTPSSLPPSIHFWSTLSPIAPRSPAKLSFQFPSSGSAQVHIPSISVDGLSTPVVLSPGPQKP
Procedure, shortened: as §1

GABPA = target: T3, GABPA (Homo sapiens, UniProt Q06546 1-454); details: protein: recombinant; tags: N-terminal GST; dsDNA, one strand shown
T3 sequence: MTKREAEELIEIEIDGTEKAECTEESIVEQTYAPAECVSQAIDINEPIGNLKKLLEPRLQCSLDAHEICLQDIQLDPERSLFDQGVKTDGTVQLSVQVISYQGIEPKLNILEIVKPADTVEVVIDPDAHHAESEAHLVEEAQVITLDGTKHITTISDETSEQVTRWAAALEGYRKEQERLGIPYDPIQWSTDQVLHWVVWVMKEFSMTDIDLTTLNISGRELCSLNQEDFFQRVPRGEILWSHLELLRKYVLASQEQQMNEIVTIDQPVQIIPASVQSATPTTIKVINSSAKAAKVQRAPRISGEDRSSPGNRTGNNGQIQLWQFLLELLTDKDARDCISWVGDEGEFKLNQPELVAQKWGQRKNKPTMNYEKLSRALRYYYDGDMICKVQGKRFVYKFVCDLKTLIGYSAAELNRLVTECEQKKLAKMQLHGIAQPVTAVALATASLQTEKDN
Procedure, shortened: as §1

ERG = target: T4, ERG (Homo sapiens, UniProt P11308 1-479); details: protein: recombinant; tags: N-terminal GST; dsDNA, one strand shown
T4 sequence: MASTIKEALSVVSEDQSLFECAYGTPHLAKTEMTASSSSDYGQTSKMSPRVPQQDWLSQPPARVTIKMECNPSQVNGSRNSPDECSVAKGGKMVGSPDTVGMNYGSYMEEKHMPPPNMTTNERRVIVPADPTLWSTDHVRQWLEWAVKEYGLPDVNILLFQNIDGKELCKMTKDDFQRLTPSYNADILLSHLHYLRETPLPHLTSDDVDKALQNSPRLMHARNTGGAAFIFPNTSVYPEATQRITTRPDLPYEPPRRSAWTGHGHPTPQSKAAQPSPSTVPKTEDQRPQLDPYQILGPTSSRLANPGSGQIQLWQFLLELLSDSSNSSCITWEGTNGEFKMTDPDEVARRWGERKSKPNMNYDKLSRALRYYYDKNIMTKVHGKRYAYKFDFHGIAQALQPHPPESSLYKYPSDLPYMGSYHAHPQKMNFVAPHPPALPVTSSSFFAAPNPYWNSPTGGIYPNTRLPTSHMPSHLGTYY
Procedure, shortened: as §1

ELF1 = ELF1 (Homo sapiens, UniProt P32519 1-619); details: protein: recombinant; tags: N-terminal GST; dsDNA, one strand shown
Chain of ELF1 (P32519 whole entry): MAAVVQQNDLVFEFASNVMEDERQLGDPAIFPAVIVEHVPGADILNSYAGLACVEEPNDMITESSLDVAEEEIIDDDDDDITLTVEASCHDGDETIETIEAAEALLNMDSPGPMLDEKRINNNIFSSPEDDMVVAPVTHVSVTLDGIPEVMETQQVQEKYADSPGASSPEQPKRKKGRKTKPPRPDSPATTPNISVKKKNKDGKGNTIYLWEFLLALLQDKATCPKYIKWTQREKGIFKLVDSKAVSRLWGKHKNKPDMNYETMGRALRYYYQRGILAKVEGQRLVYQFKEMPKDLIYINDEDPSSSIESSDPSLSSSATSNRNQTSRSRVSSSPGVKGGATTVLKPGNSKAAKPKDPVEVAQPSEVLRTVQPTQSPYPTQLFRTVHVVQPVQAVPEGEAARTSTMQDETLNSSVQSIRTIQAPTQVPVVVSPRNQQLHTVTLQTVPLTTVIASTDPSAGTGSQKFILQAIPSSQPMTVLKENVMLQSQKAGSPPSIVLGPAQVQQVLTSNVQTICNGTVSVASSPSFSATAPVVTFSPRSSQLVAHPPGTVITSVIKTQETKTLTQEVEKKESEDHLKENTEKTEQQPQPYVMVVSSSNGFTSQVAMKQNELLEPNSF
Procedure, shortened: as §1

EHF = target: T5, EHF (Homo sapiens, UniProt Q9NZC4 1-300); details: protein: recombinant; tags: N-terminal GST; dsDNA, one strand shown
T5 sequence: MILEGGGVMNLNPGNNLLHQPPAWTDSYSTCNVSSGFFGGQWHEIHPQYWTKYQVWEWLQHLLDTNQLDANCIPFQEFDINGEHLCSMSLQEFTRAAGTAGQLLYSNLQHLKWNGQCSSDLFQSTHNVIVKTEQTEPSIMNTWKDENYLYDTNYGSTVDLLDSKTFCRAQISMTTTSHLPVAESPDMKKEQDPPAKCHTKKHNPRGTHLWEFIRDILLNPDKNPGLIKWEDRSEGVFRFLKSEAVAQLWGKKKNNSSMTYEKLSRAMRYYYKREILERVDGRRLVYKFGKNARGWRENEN
Procedure, shortened: as §1

SPI1 = SPI1 (Homo sapiens, UniProt P17947 1-270); details: protein: recombinant; tags: N-terminal GST; dsDNA, one strand shown
Procedure, shortened: as §1

SPIB = SPIB (Homo sapiens, UniProt Q01892 1-262); details: protein: recombinant; tags: N-terminal GST; dsDNA, one strand shown
Chain of SPIB (Q01892 whole entry): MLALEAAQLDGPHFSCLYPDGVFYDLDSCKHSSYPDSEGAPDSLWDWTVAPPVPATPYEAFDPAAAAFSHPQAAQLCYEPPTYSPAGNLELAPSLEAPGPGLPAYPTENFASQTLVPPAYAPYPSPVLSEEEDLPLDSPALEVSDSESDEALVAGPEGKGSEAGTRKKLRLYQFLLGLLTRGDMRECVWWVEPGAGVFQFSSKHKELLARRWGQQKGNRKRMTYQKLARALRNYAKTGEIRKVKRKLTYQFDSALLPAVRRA
Procedure, shortened: as §1

ELK3 = target: T6, ELK3 (Homo sapiens, UniProt P41970 1-407); details: protein: recombinant; tags: N-terminal GST; dsDNA, one strand shown
T6 sequence: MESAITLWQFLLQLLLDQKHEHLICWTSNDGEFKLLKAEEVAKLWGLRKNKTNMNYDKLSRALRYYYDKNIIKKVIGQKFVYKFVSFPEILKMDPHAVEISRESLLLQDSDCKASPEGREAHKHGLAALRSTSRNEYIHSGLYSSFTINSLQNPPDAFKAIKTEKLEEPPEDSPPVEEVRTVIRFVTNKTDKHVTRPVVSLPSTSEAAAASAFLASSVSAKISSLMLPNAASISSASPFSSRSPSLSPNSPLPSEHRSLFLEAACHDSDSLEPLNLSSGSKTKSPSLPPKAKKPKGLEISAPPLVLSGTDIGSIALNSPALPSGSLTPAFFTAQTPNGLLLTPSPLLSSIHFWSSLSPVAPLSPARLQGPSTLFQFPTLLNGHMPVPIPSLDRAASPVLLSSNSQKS
Procedure, shortened: as §1

FEV = target: T7, FEV (Homo sapiens, UniProt Q99581 1-238); details: protein: recombinant; tags: N-terminal GST; dsDNA, one strand shown
T7 sequence: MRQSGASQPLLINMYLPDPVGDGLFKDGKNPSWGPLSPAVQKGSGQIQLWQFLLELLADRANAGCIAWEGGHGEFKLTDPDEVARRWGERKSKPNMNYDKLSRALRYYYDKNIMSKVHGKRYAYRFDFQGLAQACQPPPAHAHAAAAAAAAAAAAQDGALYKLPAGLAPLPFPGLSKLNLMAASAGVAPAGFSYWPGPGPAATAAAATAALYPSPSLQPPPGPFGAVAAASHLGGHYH
Procedure, shortened: as §1

ETV5 = ETV5 (Homo sapiens, UniProt P41161 1-510); details: protein: recombinant; tags: N-terminal GST; dsDNA, one strand shown
Chain of ETV5 (P41161 whole entry): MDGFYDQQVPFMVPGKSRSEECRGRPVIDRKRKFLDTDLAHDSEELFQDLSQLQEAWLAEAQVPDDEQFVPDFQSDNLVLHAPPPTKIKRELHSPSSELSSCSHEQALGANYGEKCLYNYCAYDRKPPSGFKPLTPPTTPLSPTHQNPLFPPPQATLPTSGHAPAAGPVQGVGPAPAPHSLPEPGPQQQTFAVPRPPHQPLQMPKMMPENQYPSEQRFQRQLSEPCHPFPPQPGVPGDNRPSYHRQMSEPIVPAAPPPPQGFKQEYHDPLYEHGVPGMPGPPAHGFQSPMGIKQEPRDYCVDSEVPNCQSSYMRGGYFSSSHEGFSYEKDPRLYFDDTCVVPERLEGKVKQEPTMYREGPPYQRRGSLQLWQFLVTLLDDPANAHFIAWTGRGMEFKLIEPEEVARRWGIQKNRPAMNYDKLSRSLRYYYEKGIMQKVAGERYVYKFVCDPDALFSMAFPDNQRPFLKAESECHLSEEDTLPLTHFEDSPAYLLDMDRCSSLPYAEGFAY
Procedure, shortened: as §1

HSF1 = HSF1 (Homo sapiens, UniProt Q00613 1-529); details: protein: recombinant; tags: N-terminal GST; chain copies: 3; dsDNA, one strand shown
Chain of HSF1 (Q00613 whole entry): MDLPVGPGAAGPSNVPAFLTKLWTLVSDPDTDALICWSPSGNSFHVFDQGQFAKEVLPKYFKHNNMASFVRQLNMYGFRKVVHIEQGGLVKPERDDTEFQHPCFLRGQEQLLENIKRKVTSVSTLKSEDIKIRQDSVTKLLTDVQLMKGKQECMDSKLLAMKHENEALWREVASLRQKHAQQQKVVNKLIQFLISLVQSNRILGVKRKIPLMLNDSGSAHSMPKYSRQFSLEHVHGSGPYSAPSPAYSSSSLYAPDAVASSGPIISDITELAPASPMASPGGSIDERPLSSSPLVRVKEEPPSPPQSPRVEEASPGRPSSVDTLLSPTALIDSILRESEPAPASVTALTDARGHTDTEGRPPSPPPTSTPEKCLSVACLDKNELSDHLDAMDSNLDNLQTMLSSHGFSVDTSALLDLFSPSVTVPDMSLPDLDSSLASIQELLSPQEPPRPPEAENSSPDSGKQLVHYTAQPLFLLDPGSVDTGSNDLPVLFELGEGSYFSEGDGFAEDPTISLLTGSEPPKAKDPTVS
Procedure, shortened: as §1

SPIC = target: T8, SPIC (Homo sapiens, UniProt Q8N5J4 1-248); details: protein: recombinant; tags: N-terminal GST; dsDNA, one strand shown
T8 sequence: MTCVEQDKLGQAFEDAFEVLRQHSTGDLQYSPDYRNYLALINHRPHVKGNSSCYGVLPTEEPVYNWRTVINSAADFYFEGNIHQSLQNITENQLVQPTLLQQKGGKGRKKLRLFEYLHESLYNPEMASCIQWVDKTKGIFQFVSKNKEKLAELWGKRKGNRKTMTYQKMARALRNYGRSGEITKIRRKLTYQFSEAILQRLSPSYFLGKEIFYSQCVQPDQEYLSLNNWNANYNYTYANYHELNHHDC
Procedure, shortened: as §1

ELF4 = ELF4 (Homo sapiens, UniProt Q99607 1-663); details: protein: recombinant; tags: N-terminal GST; dsDNA, one strand shown
Chain of ELF4 (Q99607 whole entry): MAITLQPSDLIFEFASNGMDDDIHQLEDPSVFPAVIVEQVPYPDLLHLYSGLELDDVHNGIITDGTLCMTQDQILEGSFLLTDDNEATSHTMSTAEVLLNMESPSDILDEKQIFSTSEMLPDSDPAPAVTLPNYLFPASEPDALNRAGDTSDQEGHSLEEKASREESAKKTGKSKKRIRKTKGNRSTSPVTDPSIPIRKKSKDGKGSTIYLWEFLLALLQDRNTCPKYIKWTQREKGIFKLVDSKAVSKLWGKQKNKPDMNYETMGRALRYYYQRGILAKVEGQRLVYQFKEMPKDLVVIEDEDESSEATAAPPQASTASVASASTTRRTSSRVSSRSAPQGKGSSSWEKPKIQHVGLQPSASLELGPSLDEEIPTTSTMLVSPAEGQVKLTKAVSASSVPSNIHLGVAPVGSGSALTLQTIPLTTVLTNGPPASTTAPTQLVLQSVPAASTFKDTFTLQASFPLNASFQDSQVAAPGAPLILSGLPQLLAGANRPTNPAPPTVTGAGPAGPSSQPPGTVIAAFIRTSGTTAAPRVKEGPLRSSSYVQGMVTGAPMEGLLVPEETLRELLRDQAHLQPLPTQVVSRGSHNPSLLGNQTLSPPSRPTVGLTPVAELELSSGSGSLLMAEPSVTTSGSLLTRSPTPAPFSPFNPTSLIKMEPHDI
Procedure, shortened: as §1

ETV2 = target: T9, ETV2 (Homo sapiens, UniProt O00321 1-342); details: protein: recombinant; tags: N-terminal GST; dsDNA, one strand shown
T9 sequence: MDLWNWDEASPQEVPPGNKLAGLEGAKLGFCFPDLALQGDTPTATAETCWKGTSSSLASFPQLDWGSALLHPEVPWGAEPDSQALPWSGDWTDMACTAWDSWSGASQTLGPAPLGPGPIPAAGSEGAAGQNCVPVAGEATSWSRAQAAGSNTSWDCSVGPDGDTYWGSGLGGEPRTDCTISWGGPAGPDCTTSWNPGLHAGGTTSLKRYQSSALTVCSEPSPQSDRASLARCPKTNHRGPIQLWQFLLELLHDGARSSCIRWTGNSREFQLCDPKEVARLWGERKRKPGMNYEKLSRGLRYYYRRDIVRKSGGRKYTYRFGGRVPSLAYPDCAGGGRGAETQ
Procedure, shortened: as §1

ELF3 = target: T10, ELF3 (Homo sapiens, UniProt P78545 1-371); details: protein: recombinant; tags: N-terminal GST; dsDNA, one strand shown
T10 sequence: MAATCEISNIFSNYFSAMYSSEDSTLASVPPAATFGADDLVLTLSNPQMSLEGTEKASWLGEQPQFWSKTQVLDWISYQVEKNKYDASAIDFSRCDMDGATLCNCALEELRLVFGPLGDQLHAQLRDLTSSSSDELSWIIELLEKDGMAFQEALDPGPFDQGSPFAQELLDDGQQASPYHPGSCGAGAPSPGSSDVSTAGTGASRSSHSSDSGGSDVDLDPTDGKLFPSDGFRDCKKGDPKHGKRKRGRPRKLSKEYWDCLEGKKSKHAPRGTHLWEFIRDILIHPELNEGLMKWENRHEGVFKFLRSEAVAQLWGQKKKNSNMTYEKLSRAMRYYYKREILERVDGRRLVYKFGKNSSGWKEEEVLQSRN
Procedure, shortened: as §1

ETV1 = ETV1 (Homo sapiens, UniProt P50549 1-477); details: protein: recombinant; tags: N-terminal GST; dsDNA, one strand shown
Chain of ETV1 (P50549 whole entry): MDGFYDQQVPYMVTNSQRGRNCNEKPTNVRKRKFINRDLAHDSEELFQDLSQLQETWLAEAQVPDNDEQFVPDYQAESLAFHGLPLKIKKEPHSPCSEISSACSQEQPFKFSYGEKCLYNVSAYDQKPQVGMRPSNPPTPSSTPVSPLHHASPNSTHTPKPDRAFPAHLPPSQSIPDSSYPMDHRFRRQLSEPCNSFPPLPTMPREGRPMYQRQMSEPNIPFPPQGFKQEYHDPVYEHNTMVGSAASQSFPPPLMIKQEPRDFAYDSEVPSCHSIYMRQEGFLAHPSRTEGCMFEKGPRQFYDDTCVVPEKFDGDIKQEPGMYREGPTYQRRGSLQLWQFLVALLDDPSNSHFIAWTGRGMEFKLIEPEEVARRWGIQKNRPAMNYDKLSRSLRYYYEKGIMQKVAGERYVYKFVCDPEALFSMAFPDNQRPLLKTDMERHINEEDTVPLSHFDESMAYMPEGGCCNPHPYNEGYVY
Procedure, shortened: as §1

CRX = CRX (Homo sapiens, UniProt O43186 1-299); details: protein: recombinant; tags: N-terminal GST; dsDNA, one strand shown
Chain of CRX (O43186 whole entry): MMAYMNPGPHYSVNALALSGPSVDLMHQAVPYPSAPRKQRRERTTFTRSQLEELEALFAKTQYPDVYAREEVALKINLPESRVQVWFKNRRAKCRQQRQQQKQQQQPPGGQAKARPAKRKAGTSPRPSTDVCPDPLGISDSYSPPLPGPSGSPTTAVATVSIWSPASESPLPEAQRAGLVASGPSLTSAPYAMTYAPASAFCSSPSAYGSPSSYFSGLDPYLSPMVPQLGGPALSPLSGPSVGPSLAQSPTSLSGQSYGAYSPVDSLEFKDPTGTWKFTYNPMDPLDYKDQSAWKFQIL
Procedure, shortened: as §1

Sequence	binding signal (FLI1)	binding signal (ELK1)	binding signal (GABPA)	binding signal (ERG)	binding signal (ELF1)	binding signal (EHF)	binding signal (SPI1)	binding signal (SPIB)	binding signal (ELK3)	binding signal (FEV)	binding signal (ETV5)	binding signal (HSF1)	binding signal (SPIC)	binding signal (ELF4)	binding signal (ETV2)	binding signal (ELF3)	binding signal (ETV1)	binding signal (CRX)
GTTTTC	1.19 fold enrichment (6-mer frequency, TF over GST control)	1.2 fold enrichment (6-mer frequency, TF over GST control)	1.23 fold enrichment (6-mer frequency, TF over GST control)	1.24 fold enrichment (6-mer frequency, TF over GST control)	1.15 fold enrichment (6-mer frequency, TF over GST control)	1.28 fold enrichment (6-mer frequency, TF over GST control)	1.17 fold enrichment (6-mer frequency, TF over GST control)	1.2 fold enrichment (6-mer frequency, TF over GST control)	1.23 fold enrichment (6-mer frequency, TF over GST control)	1.21 fold enrichment (6-mer frequency, TF over GST control)	1.24 fold enrichment (6-mer frequency, TF over GST control)	1.13 fold enrichment (6-mer frequency, TF over GST control)	1.1 fold enrichment (6-mer frequency, TF over GST control)	1.2 fold enrichment (6-mer frequency, TF over GST control)	1.25 fold enrichment (6-mer frequency, TF over GST control)	1.32 fold enrichment (6-mer frequency, TF over GST control)	1.13 fold enrichment (6-mer frequency, TF over GST control)	–
ATCGTC	1.11 fold enrichment (6-mer frequency, TF over GST control)	1.17 fold enrichment (6-mer frequency, TF over GST control)	1.06 fold enrichment (6-mer frequency, TF over GST control)	1.03 fold enrichment (6-mer frequency, TF over GST control)	1.05 fold enrichment (6-mer frequency, TF over GST control)	1.1 fold enrichment (6-mer frequency, TF over GST control)	1.04 fold enrichment (6-mer frequency, TF over GST control)	1.15 fold enrichment (6-mer frequency, TF over GST control)	–	1.02 fold enrichment (6-mer frequency, TF over GST control)	1.06 fold enrichment (6-mer frequency, TF over GST control)	1.06 fold enrichment (6-mer frequency, TF over GST control)	1.06 fold enrichment (6-mer frequency, TF over GST control)	1.07 fold enrichment (6-mer frequency, TF over GST control)	1.02 fold enrichment (6-mer frequency, TF over GST control)	–	1.14 fold enrichment (6-mer frequency, TF over GST control)	1.09 fold enrichment (6-mer frequency, TF over GST control)
